40 compounds from PubChem BioAssay (NCATS) can be followed below.

Structures are written as SMILES. Inconclusive results are not listed. A call without a number means that no potency is given here. The source made the active and inactive calls. Calls follow the shape of the dose curve; as a rule, active = well fitted curve in the direction sought with a large enough effect; inconclusive = small, poorly fitted or top-dose-only effect, or another doubt; inactive = no such curve, though single readings can be large; an effect the other way counts as inactive or inconclusive.

For the first experiment, the target named is Aldehyde dehydrogenase, mitochondrial (Homo sapiens) (UniProt P05091). The experiment is described as follows: qHTS for Inhibitors of the Aldehyde Dehydrogenase Family (ALDH2) Primary screen (AID 2061308). Also: nearly all actives have a fitted effect of over 55% in size. The following applies: ALDH2 enzyme inhibition qHTS, 1536-well; series mostly up to 56 µM. In general terms: Quantitative high-throughput screening tests each substance at several concentrations.
For `COC(=O)c1ccc(O)c2ncc(-c3ccc(C(=O)NCCCN(C)C)cc3)cc12`, the Potency entry was “inactive”.
For `O=S(=O)(Nc1cccc2cccnc12)c1ccccc1`, the Potency entry was “inactive”.
`N#Cc1nc(NC2CCCC2)c2ncn(-c3cc(F)cc(F)c3)c2n1`: the Potency entry is “inactive”.
Consider `CCC(=O)NC(c1cccs1)c1ccc2cccnc2c1O` (stereo not drawn), for which the Potency result is “inactive”.
Consider `O=C(Nc1nc(-c2ccccc2)cs1)c1ccncc1NS(=O)(=O)c1cccnc1`, for which the Potency result was “inactive”.
Take `CCCn1c(C)nc2c(NCCN3CCCCC3)nc(C)nc21`: the Potency entry was “inactive”.
As to `Cc1ccc(NC(=O)c2cnn3c(C)cc(C)nc23)c(C)c1`, the Potency entry is “inactive”.
As for `O=C(OCC#CCSc1nnc(-c2cccc3ccccc23)o1)c1ccc(OC(F)(F)F)cc1`, the Potency result was “inactive”.
Take `O=[S+]([O-])(Nc1nccs1)c1ccc(NCc2cccc(Cl)c2)cc1`: the Potency result is “inactive”.
On the same count and under the same terms, then `Cc1ccc(NS(=O)(=O)c2ccc3c(c2)CCN(C(=O)C(F)(F)F)C3)cc1C`, with “inactive”.
Same read-out and setting: in the case of `Fc1ccc(-c2nc(-c3c(F)cccc3F)[nH]c2-c2ccncc2)cc1` it was “inactive”.
In the case of `C[C@@H]1O[C@@H](O[C@H]2[C@@H](OC(=O)[C@]34CCC(C)(C)CC3C3=CCC5[C@@]6(C)C[C@H](O)[C@H](O[C@@H]7O[C@H](CO)[C@@H](O)[C@H](O)[C@H]7O[C@@H]7OC[C@@H](O)[C@H](O)[C@H]7O)[C@@](C)(C(=O)O)C6CC[C@@]5(C)[C@]3(C)CC4)OC[C@H](O)[C@@H]2O)[C@H](O)[C@H](O)[C@H]1O[C@@H]1OC[C@@H](O)[C@H](O)[C@H]1O` (stereo partly drawn), the activity change, negative = inhibition is 6.76% [at 11.2 µM] (inactive).
`Cc1nc(-c2ccc(S(=O)(=O)Nc3ccc(C)c(C)c3)s2)cs1`: the Potency result was “inactive”.
Turning to `COc1cccc(S(=O)(=O)Nc2cnccc2C(=O)Nc2nc(-c3ccccc3)cs2)c1`, the Potency entry is “inactive”.
Same read-out and setting: then `Cn1nnnc1Sc1ncnc2scc(-c3ccc(N)cc3)c12`, with “inactive”.
The same measure, in the same setting: in the case of `COc1cccc(C2=Nn3c(nnc3-c3cccc(OC)c3)SC2)c1` it was “inactive”; in that of `CC(C)(C)NC(=O)N1CCC(C(=O)Nc2ccc([S+](=O)([O-])Nc3nccs3)cc2)CC1`, “inactive”.
With `COc1cc(O)c(C(CC(=O)N2CCC(Cc3ccccc3)CC2)c2ccc3c(c2)OCO3)c(OC)c1` (stereo not drawn), the Potency result was “inactive”.
With `CC(C)(C)C1CCC(C(=O)Nc2ccc(S(=O)(=O)Nc3nccs3)cc2)CC1` (stereo not drawn), the Potency entry is “inactive”.
On to `N#Cc1cc(-c2nc(Nc3ccc(F)c(F)c3)c3ccccc3n2)ccn1`, for which the Potency result was “inactive”.
With `O=C(Cc1ccc(Cl)c(Cl)c1)Nc1ccc([S+](=O)([O-])Nc2nnc(-c3ccccn3)s2)cc1`, the Potency result is “inactive”.
For the compound `COc1ccc(C2=Nn3c(nnc3-c3ccccc3Cl)SC2)cc1O[C@H]1CCOC1`, the Potency entry is “inactive”.
On to `FC(F)(F)c1ccccc1-c1nc2c(c(NCc3ccc(-c4cccnc4)cc3)n1)CCC2`, for which the Potency result was “inactive”.

The next experiment addresses Retinaldehyde dehydrogenase 3 (Homo sapiens) (UniProt P47895). Put plainly: qHTS for Inhibitors of the Aldehyde Dehydrogenase Family (ALDH1A3) Primary screen (AID 2061315). The following applies: ALDH inhibition qHTS; series mostly up to 56 µM.
On to `N#CC1=C(NC=NCc2ccccc2)Oc2ccc3ccccc3c2C1c1ccccc1` (stereo not drawn), for which the Potency result was “inactive”.
On the same count and under the same terms, then `CCC1(CC)CCN(C(=O)CC(c2ccc3c(c2)OCO3)c2c(O)cc(OC)cc2OC)C1` (stereo not drawn), with “inactive”; and `CNc1oc(-c2ccc(Cl)c(Cl)c2)nc1C#N`, with “inactive”.
Still for that read-out and setting: in the case of `N#Cc1nc(Nc2cc(F)cc(F)c2)nc(NC2CCCC2)n1` it was “inactive”.
For the compound `Cc1nc(NCCO)c2nc(-c3ccccc3)n(CCN(C)C)c2n1`, the Potency entry was “inactive”.
Take `Cc1cccc(Cn2ncc3c4sc(C)cc4n(C)c3c2=O)c1`: the Potency entry is “inactive”.
The same measure, in the same setting: then `COc1ccc(N2C[C@]34C=C[C@H](O3)C(C(=O)O)C4C2=O)cc1OC` (stereo partly drawn), with “inactive”; and `N#Cc1nc(Nc2ccc(-c3ccccc3)cc2)nc(NC2CCCC2)n1`, with “inactive”.
In the case of `O=C(c1ccccc1O)N(Cc1ccccc1)Cc1ccccc1`, the Potency entry is “inactive”.
Take `Nc1ccc(Cl)cc1C(=O)c1ccc[nH]1`: the Potency result was “inactive”.
For `CC(=O)O[C@@H]1C=C2[C@H](CC[C@@]3(C)[C@@]2(O)CC[C@H]2Cc4c([nH]c5ccccc45)[C@@]23C)O[C@@H]1C(C)(C)O`, the Potency result was “inactive”.
On to `Cc1ccc(S(=O)(=O)Nc2cnccc2C(=O)Nc2nc(-c3ccccc3)cs2)cc1`, for which the Potency result is “inactive”.
For `Cc1nc(NC2CCCCC2)c2nc(-c3ccccc3)n(CC3CCN(C)CC3)c2n1`, the Potency entry is “inactive”.
In the case of `Cc1cccc(C)c1SC1=NS(=O)(=O)c2ccccc21`, the Potency result is “inactive”.
As for `COc1ccc(C(=O)Oc2ccc(-c3nc4ccccc4[nH]3)cc2)cc1OC`, the Potency result was “inactive”.
Still for that read-out and setting: then `COC(=O)C1CCc2sc(NC(=O)Cc3ccccc3)c(C(=O)Nc3ccc(Cl)cc3)c21` (stereo not drawn), with “inactive”.
As to `CCN(Cc1ccccc1)c1ccc(Br)cn1`, the Potency entry was “inactive”.
Same read-out and setting: in the case of `COC(=O)c1ccc(O)c2ncc(-c3ccc(C(=O)NCCCN(C)C)cc3)cc12` it was “inactive”; in that of `O=S(=O)(Nc1cccc2cccnc12)c1ccccc1`, “inactive”; in that of `N#Cc1nc(NC2CCCC2)c2ncn(-c3cc(F)cc(F)c3)c2n1`, “inactive”.
Regarding `CCC(=O)NC(c1cccs1)c1ccc2cccnc2c1O` (stereo not drawn), the Potency entry is “inactive”.
Take `O=C(Nc1nc(-c2ccccc2)cs1)c1ccncc1NS(=O)(=O)c1cccnc1`: the Potency entry was “inactive”.
With `CCCn1c(C)nc2c(NCCN3CCCCC3)nc(C)nc21`, the Potency result is “inactive”.
As to `Cc1ccc(NC(=O)c2cnn3c(C)cc(C)nc23)c(C)c1`, the Potency result was “inactive”.
As for `O=C(OCC#CCSc1nnc(-c2cccc3ccccc23)o1)c1ccc(OC(F)(F)F)cc1`, the Potency result was “inactive”.
The same measure, in the same setting: then `O=[S+]([O-])(Nc1nccs1)c1ccc(NCc2cccc(Cl)c2)cc1`, with “inactive”.
Consider `Cc1ccc(NS(=O)(=O)c2ccc3c(c2)CCN(C(=O)C(F)(F)F)C3)cc1C`, for which the Potency entry was “inactive”.
Same read-out and setting: then `Fc1ccc(-c2nc(-c3c(F)cccc3F)[nH]c2-c2ccncc2)cc1`, with “inactive”.
In the case of `C[C@@H]1O[C@@H](O[C@H]2[C@@H](OC(=O)[C@]34CCC(C)(C)CC3C3=CCC5[C@@]6(C)C[C@H](O)[C@H](O[C@@H]7O[C@H](CO)[C@@H](O)[C@H](O)[C@H]7O[C@@H]7OC[C@@H](O)[C@H](O)[C@H]7O)[C@@](C)(C(=O)O)C6CC[C@@]5(C)[C@]3(C)CC4)OC[C@H](O)[C@@H]2O)[C@H](O)[C@H](O)[C@H]1O[C@@H]1OC[C@@H](O)[C@H](O)[C@H]1O` (stereo partly drawn), the activity change, negative = inhibition was 0.185% [at 11.2 µM] (inactive).
In the case of `Cc1nc(-c2ccc(S(=O)(=O)Nc3ccc(C)c(C)c3)s2)cs1`, the Potency result was “inactive”.
On to `COc1cccc(S(=O)(=O)Nc2cnccc2C(=O)Nc2nc(-c3ccccc3)cs2)c1`, for which the Potency result is “inactive”.
The same measure, in the same setting: in the case of `Cn1nnnc1Sc1ncnc2scc(-c3ccc(N)cc3)c12` it was “inactive”; in that of `COc1cccc(C2=Nn3c(nnc3-c3cccc(OC)c3)SC2)c1`, “inactive”.
Turning to `CC(C)(C)NC(=O)N1CCC(C(=O)Nc2ccc([S+](=O)([O-])Nc3nccs3)cc2)CC1`, the Potency result is “inactive”.
For the compound `COc1cc(O)c(C(CC(=O)N2CCC(Cc3ccccc3)CC2)c2ccc3c(c2)OCO3)c(OC)c1` (stereo not drawn), the Potency entry was “inactive”.
Regarding `CC(C)(C)C1CCC(C(=O)Nc2ccc(S(=O)(=O)Nc3nccs3)cc2)CC1` (stereo not drawn), the Potency result was “inactive”.
With `N#Cc1cc(-c2nc(Nc3ccc(F)c(F)c3)c3ccccc3n2)ccn1`, the Potency entry was “inactive”.
Take `O=C(Cc1ccc(Cl)c(Cl)c1)Nc1ccc([S+](=O)([O-])Nc2nnc(-c3ccccn3)s2)cc1`: the Potency entry was “inactive”.
For the compound `COc1ccc(C2=Nn3c(nnc3-c3ccccc3Cl)SC2)cc1O[C@H]1CCOC1`, the Potency result is “inactive”.
Consider `FC(F)(F)c1ccccc1-c1nc2c(c(NCc3ccc(-c4cccnc4)cc3)n1)CCC2`, for which the Potency result was “inactive”.
